Laboratory results reported in the supplement of paper PMC3545927.
The other results are listed elsewhere or left out. How many sequences the whole screen found active is unknown.

Target: furin, P09958
Assay: furin cleavage Z-score vs untreated control; higher = more cleavage, active = 3.5 or more, inactive = 1 or less, 8 variable residues between constant flanks
In short: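 The cleavage Z-score is the log read count relative to furin-free reactions, lowess-adjusted and scaled by median absolute deviation. Counts came from sequencing DNA released from bead-bound 8-mer peptide–cDNA fusions after digestion with purified furin for 7.5, 15 or 30 min.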
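Also: purified furin at 1:10 enzyme:substrate in 50 mM HEPES pH 7.5.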

Sequence of furin, P09958 (P09958 whole entry): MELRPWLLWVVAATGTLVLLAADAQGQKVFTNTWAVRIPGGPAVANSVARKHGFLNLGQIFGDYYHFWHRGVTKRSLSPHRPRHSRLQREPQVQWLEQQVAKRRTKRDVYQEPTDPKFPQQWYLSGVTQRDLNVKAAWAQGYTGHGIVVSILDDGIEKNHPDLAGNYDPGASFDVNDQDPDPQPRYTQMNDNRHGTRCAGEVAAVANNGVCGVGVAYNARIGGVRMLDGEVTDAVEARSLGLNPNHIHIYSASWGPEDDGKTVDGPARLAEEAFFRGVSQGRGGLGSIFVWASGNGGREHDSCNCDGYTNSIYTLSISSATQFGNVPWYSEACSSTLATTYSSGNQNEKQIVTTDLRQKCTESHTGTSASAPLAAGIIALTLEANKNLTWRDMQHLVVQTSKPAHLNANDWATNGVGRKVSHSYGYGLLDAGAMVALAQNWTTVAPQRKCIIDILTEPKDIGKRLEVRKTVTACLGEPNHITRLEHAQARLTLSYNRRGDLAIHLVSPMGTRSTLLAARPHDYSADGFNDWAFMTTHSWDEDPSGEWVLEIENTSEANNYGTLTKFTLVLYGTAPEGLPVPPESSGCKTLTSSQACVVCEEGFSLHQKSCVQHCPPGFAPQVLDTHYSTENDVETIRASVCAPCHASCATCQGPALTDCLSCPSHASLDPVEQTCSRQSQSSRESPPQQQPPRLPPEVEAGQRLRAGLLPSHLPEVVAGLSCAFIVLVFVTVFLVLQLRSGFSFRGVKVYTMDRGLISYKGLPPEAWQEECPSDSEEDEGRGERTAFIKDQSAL

| Sequence | furin cleavage Z-score (7.5 min) | furin cleavage Z-score (15 min) | furin cleavage Z-score (30 min) |
| --- | --- | --- | --- |
| CALVETWKKPAGNASASA [HC1309] | 0.819 (inactive) | 0.268 (inactive) | -0.773 (inactive) |
| CAGIPFVSCQAGNASASA [HC1163] | -0.0749 (inactive) | 0.44 (inactive) | -1.36 (inactive) |
| CATREVPCHRAGNASASA [HC2438] | 0.921 (inactive) | 2.06 | 2.03 |
| CADPRRRSRNAGNASASA [HC216] | 4.59 (active) | 5.65 (active) | 5.55 (active) |
| CAKGGRKPARAGNASASA [HC1446] | -0.269 (inactive) | -0.328 (inactive) | -1.51 (inactive) |
| CAVGIYLLPNAGNASASA [HC1662] | 0.402 (inactive) | 0.33 (inactive) | -0.482 (inactive) |
| CAKGGRRSRNAGNASASA [FS-340] | 4.05 (active) | 5.15 (active) | 6.68 (active) |
| CALGIRSFRNAGNASASA [TR6] | 1.49 | 1.8 | -0.165 (inactive) |
| CALINVRKRNAGNASASA [FS-1357] | 0.912 (inactive) | 2.51 | 1.58 |
| CALGGRRKRNAGNASASA [FS-1356] | 11.1 (active) | 12.5 (active) | 7.53 (active) |
| CAPDLGVRVCAGNASASA [HC1452] | -1.67 (inactive) | -0.653 (inactive) | -0.786 (inactive) |
| CARVFRQVEKAGNASASA [FS-2386] | -1.6 (inactive) | -2.06 (inactive) | -1.6 (inactive) |
| CARFDRSVEKAGNASASA [FS-2013] | 2.17 | 0.744 (inactive) | 3.51 (active) |
| CARFDRSSGPAGNASASA [FS-3220] | -0.295 (inactive) | 1.66 | 0.428 (inactive) |
| CARFRRDLVKAGNASASA [FS-1892] | 3.6 (active) | 6.06 (active) | 7.08 (active) |
| CARFRREVEKAGNASASA [FS-2490] | 9.16 (active) | 8.26 (active) | 9.23 (active) |
| CARNIRSGVHAGNASASA [FS-3006] | -0.391 (inactive) | -0.599 (inactive) | -0.61 (inactive) |
| CAEVVTSTWNAGNASASA [HC2261] | -0.954 (inactive) | 1.01 | 0.548 (inactive) |
| CAGGVVLVGLAGNASASA [HC570] | -0.221 (inactive) | 0.261 (inactive) | -0.661 (inactive) |
| CAWQRRLRRLAGNASASA [FS-895] | 3.85 (active) | 5.94 (active) | 6.13 (active) |
| CASRGRLRRLAGNASASA [FS-1572] | 4.39 (active) | 6.32 (active) | 6.52 (active) |
| CALPSRETRYAGNASASA [FS-1364] | 2.17 | 1.29 | -0.268 (inactive) |
| CALPSRLRRMAGNASASA [FS-55] | 9.43 (active) | 11.4 (active) | 8.99 (active) |
| CAGDSRQRRLAGNASASA [FS-424] | -0.0244 (inactive) | 0.999 (inactive) | 0.163 (inactive) |
| CAFLTRLRRPAGNASASA [FS-769] | -0.966 (inactive) | -0.023 (inactive) | 0.341 (inactive) |
| CAEPRRQRRLAGNASASA [FS-1118] | 3.93 (active) | 4.47 (active) | 4.27 (active) |
| CAPRWIWFCLAGNASASA [HC1655] | 2.54 | 0.216 (inactive) | 2.32 |
